An excerpt weighted towards active compounds, which were near 6.9% of everything screened.
PLK1 PBD block = PLK1 (human) polo-box domain binding inhibition; P53350; Plk1 PBD binding of FITC phosphopeptide, fluorescence polarization; Potency, µM, for the others: max response, negative = inhibition, actives largely listed as inhibitors; 2.8% of 360,000 active; AID 720504; note: series mostly up to about 57 µM; % is set by controls: 0 for no effect and ±100 for the full control effect; nearly all actives have a fitted effect of over 65% in size
BAZ2B inh = BAZ2B (human) inhibition; AlphaScreen BAZ2B-H3K14Ac peptide displacement; Potency, µM (highest dose often 114 µM), inactives show top-dose activity change, negative = inhibition, actives largely listed as inhibitors; AID 504333; 4.4% of 360,000 active; note: % is set by controls: 0 for no effect and ±100 for the full control effect; nearly all actives have a fitted effect of over 60% in size
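In this displacement format the biotinylated H3(5-23) peptide acetylated at Lys14 serves as ligand at 50 nM, with BAZ2B at 50 nM in PBS pH 7.4 containing 0.01% Tween-20. Donor and acceptor beads are 10 ug/mL final.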
VDR inhibitor = blocks the human vitamin D receptor | P11473 | VDR-SRC2-3 peptide fluorescence polarization, 2 h | Potency, µM, for inactives: max response, negative = inhibition, usual class: inhibitors | 0.93% of 400,000 active; note: % is set by controls: 0 for no effect and ±100 for the full control effect
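The screen uses fluorescence polarization to detect compounds that interfere with recruitment of the SRC2-3 coactivator peptide to VDR; plates are read after 2 h at room temperature.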
JMJD2A Tudor = inhibitors of human JMJD2A Tudor domain; O75164; Potency, µM (titrated, usually from 114 µM), inactives show top-dose activity change, negative = inhibition, actives largely listed as inhibitors; AlphaScreen JMJD2A-Tudor / H3K4me3 peptide binding; 4.4% of 390,000 active; AID 504339; note: % is set by controls: 0 for no effect and ±100 for the full control effect; nearly all actives have a fitted effect of over 50% in size
Target sequence (O75164 whole entry, looked up, the tested form may be a part): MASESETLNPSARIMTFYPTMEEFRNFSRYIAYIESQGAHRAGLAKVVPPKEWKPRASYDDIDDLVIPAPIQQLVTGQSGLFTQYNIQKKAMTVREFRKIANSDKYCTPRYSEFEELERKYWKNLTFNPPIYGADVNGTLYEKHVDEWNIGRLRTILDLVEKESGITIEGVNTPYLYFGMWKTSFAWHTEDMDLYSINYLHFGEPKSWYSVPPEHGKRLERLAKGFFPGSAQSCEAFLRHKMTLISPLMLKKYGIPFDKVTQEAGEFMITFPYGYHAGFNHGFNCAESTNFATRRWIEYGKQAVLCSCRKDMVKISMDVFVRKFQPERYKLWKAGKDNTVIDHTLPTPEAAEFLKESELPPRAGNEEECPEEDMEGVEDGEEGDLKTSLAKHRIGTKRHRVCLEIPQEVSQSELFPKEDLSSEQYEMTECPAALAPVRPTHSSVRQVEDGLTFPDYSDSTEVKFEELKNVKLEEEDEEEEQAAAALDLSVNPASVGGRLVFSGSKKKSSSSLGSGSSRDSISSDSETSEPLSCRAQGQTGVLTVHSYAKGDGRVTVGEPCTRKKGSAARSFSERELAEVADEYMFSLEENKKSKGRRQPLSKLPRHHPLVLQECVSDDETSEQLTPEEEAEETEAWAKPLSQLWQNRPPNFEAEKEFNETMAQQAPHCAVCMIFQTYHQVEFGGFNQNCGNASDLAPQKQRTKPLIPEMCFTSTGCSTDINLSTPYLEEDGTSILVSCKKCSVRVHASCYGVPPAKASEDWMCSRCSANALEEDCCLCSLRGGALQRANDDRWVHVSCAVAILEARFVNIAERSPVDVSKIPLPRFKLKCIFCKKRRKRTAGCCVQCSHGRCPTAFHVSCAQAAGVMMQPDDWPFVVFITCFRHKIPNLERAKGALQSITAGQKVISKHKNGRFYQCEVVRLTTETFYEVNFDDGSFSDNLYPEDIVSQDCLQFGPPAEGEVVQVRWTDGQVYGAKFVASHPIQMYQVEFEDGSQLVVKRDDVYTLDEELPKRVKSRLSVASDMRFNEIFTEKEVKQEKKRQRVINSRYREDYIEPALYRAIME
HP1b chromo inh = inhibitors of HP1-beta chromodomain binding to methylated histone tails; 0.56% of 390,000 active; Potency, µM (doses to about 114 µM), without a hit: top-dose activity change, negative = inhibition, usual class: inhibitors; AlphaScreen HP1-beta / biotin-H3K9me3 peptide binding; P83916; AID 540317; note: nearly all actives have a fitted effect of over 70% in size
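HP1-beta protein (50 nM final) preincubated 30 min at room temperature with biotinylated H3(1-18)K9me3 peptide (50 nM) in PBS pH 7.4, 0.01% Tween-20, then compound added for 30 min. AlphaScreen streptavidin donor/nickel chelate acceptor beads (10 ug/mL final), 30 min dark, luminescence read.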
L3MBTL1 inh = inhibitors of human L3MBTL1; Q9Y468; AlphaScreen L3MBTL1–H3K9me1 peptide binding; Potency, µM (series often up to 57.1 µM), without a hit: at the highest dose activity, negative = inhibition, most hits filed as inhibitors; 0.66% of 230,000 active; AID 485360; note: % is set by controls: 0 for no effect and ±100 for the full control effect; nearly all actives have a fitted effect of over 60% in size
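First, the protein-peptide complex forms for 30 min at room temperature (L3MBTL1 50 nM, biotinylated H3K9me1 peptide 75 nM). Next, compounds are pin-transferred and incubated 30 min. Finally, AlphaScreen beads are added and read after 30 min.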
* marks the source's active call; other numbers are inactive results; u = inconclusive; x = not tested or not shown; [ ] = another dose, or the depositor's remark. Calls come from the whole dose curve; as a rule, active = well fitted curve in the direction sought with a large enough effect; inconclusive = small, poorly fitted or top-dose-only effect, or another doubt; inactive = no such curve, though single readings can be large; an effect the other way counts as inactive or inconclusive. Potency is the fitted concentration of half-maximal effect.

SMILES | PLK1 PBD block | BAZ2B inh | VDR inhibitor | JMJD2A Tudor | HP1b chromo inh | L3MBTL1 inh
COc1ccc(OCCn2nnc3sc4c(c3c2=O)CCCC4)cc1 | x | 50µM* | 13% | 79µM* | 3% | x
Cc1c(C(=O)NCc2ccc(Cl)cc2)sc2nc3n(c(=O)c12)CCC3 | x | -35% | -6% | u | -24% | x
CCOC(=O)c1[nH]c2ccccc2c1NC(=O)c1ccccc1OC | x | 79µM* | 0% | -29% | 5% | x
CCOC(=O)c1c(C)[nH]c(C(=O)COC(=O)CNC(=O)c2ccc(Br)cc2)c1C | 4% | 7% | 13% | 4% | 37% | 0%
COc1ccc(N2CCN(CC(=O)Nc3nc(C)cs3)CC2)cc1 | -9% | 11µM* | -7% | 5.6µM* | 40µM* | -2%
CC(C)Sc1nc2c(c(=O)[nH]c(=O)n2C)n1Cc1ccccc1 | 4% | 6% | 0% | -5% | 32% | 1%
CNc1nc(N)c([N+](=O)[O-])c(N2CCCCCC2)n1 | -6% | -19% | 8% | -19% | 24% | x
Cc1nn(C)cc1/C=N\NC(=O)c1ccc2c(c1)c(C)c(C)n2Cc1ccccc1 | -16% | 45µM* | -18% | 56µM* | -28% | x
Cc1ccc(CN2C(=O)CCC2C(=O)NCCN(CC(C)C)CC(C)C)cc1 (stereo unspecified) | 0% | -8% | -12% | -5% | 27% | 2%
Brc1ccc(-c2cc3c(N4CCN(c5ccccc5)CC4)nccn3n2)cc1 | x | -1% | 1% | 7% | 36% | x
CCc1cc(=O)n2c([nH]c3ccccc32)c1C#N | -1% | 2% | 4% | -5% | 32% | x
CCOc1ccc(C(=S)N2CCCC2)cc1 | -4% | 3% | 1% | -5% | 17% | x
CC(/C=C/c1ccco1)=N/NC(=O)c1ccc(C)nc1 | -1% | -16% | 6% | -23% | 9% | x
Cc1ccc(Cl)cc1NC(=O)CSc1sc2c(O)cc(=O)[nH]c2c1C#N | u | -14% | 7% | -27% | -26% | x
CC1=NN(c2ccccc2)C(=O)/C1=C\N(O)c1ccccc1 | u | -11% | -28% | u | 30% | -1%
COc1cc(CNc2ccc(N3CCCC3)cc2)ccc1OCc1ccccc1F | -15% | 25µM* | 79µM* | 11µM* | 20µM* | u
CCOC(=O)c1cccc(NC(=O)Nc2ccc3c(c2)N(C)C(=O)c2ccccc2S3)c1 | x | -11% | 1% | -27% | 10% | x
CCn1nc(C)c(CNC(=O)c2cc(COc3ccccc3SC)on2)c1C | 0% | -14% | -5% | -8% | 24% | x
COc1ccc(/C=N/NC(=O)CN2CCCCCCC2)c(C)c1C | -15% | 56µM* | 32% | 5µM* | u | x
CCc1nc(NCCCn2ccnc2)c2oc3ccccc3c2n1 | -7% | u | 9% | -21% | 39% | 0%
COC(=O)[C@H](CO)NS(=O)(=O)c1ccc(C)cc1 | -1% | x | -16% | -4% | 29% | 13%
CCOc1ccc(CN(CCc2ccc3c(c2)OCO3)Cc2cc(OC)c(OC)cc2OC)cc1 | x | 28µM* | -17% | 8.9µM* | 11µM* | x
COCCNC(=S)N1CCC(c2nc(-c3ccc(N(C)C)cc3)no2)CC1 | -28% | 56µM* | -15% | u | -33% | u
CCCCOc1ccc(NC(=O)CN2CCN(CC)CC2)cc1 | -18% | 56µM* | -7% | 0.79µM* | u | -1%
CC1C/C(=N/Nc2nc3ccccc3[nH]2)CC(C)(C)C1 (stereo unspecified) | -18% | u | -6% | u | 15% | -12%
SMILES | PLK1 PBD block | BAZ2B inh | VDR inhibitor | JMJD2A Tudor | HP1b chromo inh | L3MBTL1 inh
COc1cc(/C=N\NC(=O)c2ccc(-c3ccccc3)cc2)cc(OC)c1O | -4% | -21% | 18% | -13% | 24% | x
COc1cc2oc(=O)c(CC(=O)N3CCCCC3)c(C)c2cc1OC | x | -12% | 8% | -12% | 22% | x
C(=N\N1CCN(Cc2cccc3ccccc23)CC1)/c1cccs1 | -9% | 13µM* | 19% | 40µM* | u | -4%
S=C(CSc1ccccc1)Nc1cccc2ccccc12 | 11µM* | x | x | x | x | x
CC(=O)Nc1ccc(SC[C@H](Cc2ccccc2)N2CC[C@@H](C(C)(C)C)CCC2=O)cc1 | 9.5µM* | -27% | u | u | 25% | -5%
O=C(CSc1nnc(-c2ccccc2F)o1)N1CCNC1=O | -7% | 7% | 10% | -6% | 25% | -1%
CC(=O)c1ccc(NC(=O)CSc2nc3c(=O)n(C)c(=O)n(C)c3n2C)cc1 | x | 0% | 8% | 0% | 31% | x
Oc1ccccc1N=Nc1nc(-c2ccccc2)c(-c2ccccc2)[nH]1 | -6% | 13µM* | -15% | 13µM* | 32µM* | x
CNc1c2cccc(C)c2nc2c(C(=O)NCCN(C)C)cccc12 | 17µM* | x | 32% | -11% | 38% | x
CC(C(=O)NC1CCCC1)N(C(=O)c1ccc(-c2ccccc2)[nH]1)c1ccccc1F (stereo unspecified) | -8% | u | -13% | 22µM* | -33% | -26%
COc1cc2c(cc1OC)C(/C=C/c1ccc(OC)c(OC)c1OC)=NCC2 | x | x | 50µM* | x | x | x
OC1CC(c2ccco2)NC2(CCCCC2)C1 (stereo unspecified) | -7% | u | -1% | 7.9µM* | -55% | -4%
Cc1cc(NC(=O)CSc2nnc(-c3ccccc3)n2C)no1 | 24µM* | -2% | -7% | -25% | -25% | -1%
Clc1ccccc1-c1nn2c(-c3ccccn3)nnc2s1 | 0% | 79µM* | 6% | u | u | -1%
O=C(c1ccccc1)N1CCn2c1nc1ccccc12 | 27µM* | 5% | u | 56µM* | 5% | 7%
O=C(Nc1ccc2nc(SCC(=O)N3CCc4ccccc43)sc2c1)c1ccccc1 | x | -14% | 6% | -17% | 17% | x
Cc1ccc(NS(=O)(=O)c2ccc3[nH]c4c(c3c2)CCCC4)cc1N(C)C | x | 32µM* | 6% | 35µM* | u | x
CCOC(=O)c1c(C)[nH]c(C(=O)OCc2ccccc2)c1C | 1% | -31% | 9% | -9% | 21% | x
CCN(CC)c1ccc(-c2nc3cnccn3c2NC2CCCC2)cc1 | 3% | -5% | -16% | 79µM* | u | -2%
CC(C)NCCCCOc1ccc(Br)cc1Cl | -14% | -2% | -6% | 32µM* | -20% | 51%
CCOC(=O)c1c(-c2ccc(-c3ccccc3)cc2)csc1NC(=O)CNCCN(C)C | u | u | 3% | 35µM* | -14%[57 µM] | x

High-throughput results from PubChem.
